Experimental findings from ChEMBL document CHEMBL4513216, “Probing the Open Global Health Chemical Diversity Library for Multistage-Active Starting Points for Next-Generation Antimalarials” (ACS Infect Dis, 2020) are described below.

In all, about 68,000 compounds went through this assay and about 2,700 (4%) showed an effect of 50% or more. Many of the other results were omitted from the sample, so strong results are more common in it than they were.

This test relates to Plasmodium berghei. The test can be described thus: Screen against P. berghei liver stage (PbLuc), transformed with Luciferase, at 2uM. It counts as functional, HepG2. The following applies: tested at 2 uM.
For the compound `O=C(c1cncs1)N1CCC(Cc2cnc3[nH]ccc3c2)CC1`, the INHIBITION is given as -11.64%. Take `COc1c(CNC2CCN(c3ncccn3)CC2)c(C(C)C)nn1C`: the INHIBITION amounted to -79.53%. Consider `Cc1nn2cc(CCNC(=O)c3cc(C(C)C)no3)nc2s1`, for which the INHIBITION was 11.9%. In the case of `CC(C)=CCCC(C)CN1CCC(n2cc(CO)nn2)CC1` (stereo not given) it was 55.66%. In the case of `Cc1nc(CN2CCc3ncnc(-c4ccsc4)c3CC2)cs1` it was 8.62%; in that of `CC(C)Oc1ccccc1CNC(=O)N(C)C(C)CS(C)(=O)=O` (stereo not given), -25.21%. Regarding `CCc1ccc(CN2CCCC(CO)(CCOC)C2)cc1` (stereo not given), the INHIBITION came to 22.74%. The value for `CCc1nnc(CNC(=O)CCC2CCCCN2C)s1` (stereo not given) was -22.64%; that for `COCCNc1ncc(-c2cccc(F)c2)c(-c2nccn2C)n1` was 27.12%; that for `NC(=O)C1CCN(CC(=O)N(Cc2ccccc2)Cc2nccs2)CC1` was 26.93%. For `N#Cc1ccc(C(=O)N2CCC(Oc3ccc(C#N)cn3)CC2)cc1`, the INHIBITION is 20.49%. Consider `COCCN1CCCC(CCCc2ccccn2)(C(N)=O)C1` (stereo not given), for which the INHIBITION turned out to be 55.74%. For the compound `NC(=O)c1cn(CC2CC2)c(C2CC2)n1`, the INHIBITION worked out at -4.87%. As to `O=S1(=O)NCC2(CCCN(Cc3ccccn3)C2)Oc2ncccc21` (stereo not given), the INHIBITION is -30.35%. In the case of `N#Cc1cccnc1N1CCCN(C(=O)CCc2cccs2)CC1` it was 10.1%; in that of `O=C1COc2ccc(C(=O)NS(=O)(=O)c3cc(F)ccc3F)cc2N1`, -9.66%; in that of `C[C@H](c1ccc(Cl)cc1)n1c(C2CC2)n[nH]c1=O`, 62.51%.

As to `CCn1nc(C)c2c1cnn2CCNS(=O)(=O)c1cccs1`, the INHIBITION turned out to be 61.77%. The value for `Cn1cc(N2CCC3(CCN(C(=O)[C@H]4CCCO4)C3)C2=O)cn1` (stereo not given in full) was -28.81%; that for `CN(C)Cc1cccc(C(=O)N2CCCC(n3cncn3)C2)c1` (stereo not given) was 21.39%.

As for `OCCN(Cc1nc(-c2ccc3c(c2)OCO3)no1)Cc1cccs1`, the INHIBITION turned out to be -49.59%. On to `Cc1nc(C)n(CC2CCCN2CC(=O)NCCC2=CCCCC2)n1` (stereo not given), for which the INHIBITION was 24.17%. With `CC[C@@H](c1ccccc1)n1c(C2CC2)n[nH]c1=O`, the INHIBITION is listed as 43.05%.

For `CCS(=O)(=O)Cc1nc(-c2cnn3c(C)cc(C)nc23)no1`, the INHIBITION is given as -9.94%. The value for `CCN1CCc2c(cccc2NC(=O)CN(C)C2CCSC2)C1` (stereo not given) was 49.21%; that for `Cn1cnnc1C1CCCN(C(=O)c2cc(Cl)c3c(c2)OCO3)C1` (stereo not given) was 3.9%.

On to `O=C(NC1CCCC1)c1nc(COc2ccc3c(c2)OCO3)no1`, for which the INHIBITION is on record as -11.86%.

For the compound `Cc1nc(N2CCOCC2)nc2c1CCN(C(=O)NC1CCCC1)CC2`, the INHIBITION was determined as 51.57%. As to `COCCn1c2c(ccc1=O)CC(NC(=O)c1cscn1)CC2` (stereo not given), the INHIBITION is recorded as -25.4%. On to `O=C(CCS(=O)(=O)C1CCCC1)NCc1ccccc1Cn1cncn1`, for which the INHIBITION was 31.57%.

Take `CN1CCOC(CNC(=O)COc2ccc(F)cc2F)C1` (stereo not given): the INHIBITION is listed as -7.88%. Regarding `Cc1ccsc1-c1nccn1CCS(C)(=O)=O`, the INHIBITION was determined as 38.1%. For the compound `CS(=O)(=O)N1CC2(CCN(C3COC3)C2)Cc2ccccc21` (stereo not given), the INHIBITION was 26.56%.

Regarding `CN(Cc1noc(C2CC2)n1)C1CCN(CCS(C)(=O)=O)C1` (stereo not given), the INHIBITION is recorded as -6.15%. Turning to `Cc1ccc(-c2cn(C3CCN(C(=O)[C@H]4CCCO4)CC3)nn2)cc1`, the INHIBITION is given as 74.44%.

In the case of `CCOC1CCN(C(=O)c2c(Cl)c3ccccc3n2C)CC1`, the INHIBITION is 2.8%. As to `CCn1nccc1CNC(=O)C1CCCCC1`, the INHIBITION was -39.57%. As to `O=C(Nc1c(N2CCCC2)cccc1N1CCCC1)c1cnsn1`, the INHIBITION is reported as 52.38%. With `CCn1cc(CNc2ccc(F)c(F)c2)cn1`, the INHIBITION was -11.55%. In the case of `O=C(c1ccoc1)N1CCc2ncnc(NCc3ccccn3)c2CC1` it was 1.01%. For the compound `O=S(=O)(NCC1CCN(c2cnccn2)CC1)c1ccc(F)c(Cl)c1`, the INHIBITION was found to be 20.8%.

For `CCCn1cnc2c1CN(S(=O)(=O)c1ccc(F)cc1)[C@H](C(=O)OC)C2`, the INHIBITION is 46.32%.

As for `O=C(Cc1ccccc1Cl)N1CCN(CC(O)COCCO)CC1` (stereo not given), the INHIBITION worked out at -13.06%. The value for `CCN1CCN(C)C(=O)C12CCN(Cc1csc(C)n1)CC2` was -66.6%. For the compound `CCn1nccc1CNC(=O)CCC1CCCC1`, the INHIBITION is given as 59.21%. In the case of `COC(=O)C(c1cc(F)ccc1F)N(C)C(=O)c1ccnc(C)n1` (stereo not given) it was -12.91%. In the case of `O=C(O)c1cnc(N2CCC(c3nccn3CC3CC3)CC2)c(Cl)c1` it was 60.39%; in that of `CCS(=O)(=O)N1CCOC(CCCc2ccccc2)C1` (stereo not given), 1.94%. As to `Cc1ccc2nc(CN3CCN(C4CCCC4)C(=O)C3)cc(O)c2c1`, the INHIBITION is -87.32%. The value for `COc1cc(C(=O)N(Cc2cnn(C)c2)C(C)C)ccc1C` was 53.98%; that for `O=C(NCC1CCN(Cc2ccsc2)CC1)NC1CC1` was -18.04%. Regarding `CN1CCS(=O)(=O)[C@@H]2CCN(C(=O)c3ccccc3)CC[C@@H]21`, the INHIBITION worked out at 71.83%.

As to `Cc1ncccc1C(=O)Nc1cccc(Cn2ccccc2=O)c1`, the INHIBITION is reported as 45.67%. As to `c1cncc(COC2COC3(CCN(c4cnccn4)CC3)C2)c1` (stereo not given), the INHIBITION is given as -16.36%. Turning to `CNC(=O)c1csc(-c2cccnc2)n1`, the INHIBITION is listed as 30.63%. For `CCN(CC)S(=O)(=O)N1CCCC1c1cccc(Nc2ncc(C)s2)n1` (stereo not given), the INHIBITION is on record as 56.16%.

Consider `COCCN1CCN(c2nc(O)cc(Cc3ccccc3F)n2)CC1`, for which the INHIBITION amounted to -35.66%. For the compound `O=C(NC1CCS(=O)(=O)c2ccccc21)c1cccs1` (stereo not given), the INHIBITION is reported as 79.83%. The value for `Cc1cc(-c2cnn(CCNC(=O)C3CC3)c2C2CC2)on1` was -39.92%; that for `CC(C)(C)CN1CCC[C@H]1c1nc(-c2cncnc2N)no1` was -10.21%. In the case of `CC(C)(O)CCc1cccc(C(=O)NCCC2=CSC3=NCCCN23)c1` it was 9.51%; in that of `Cc1cc(C)c(CNC(=O)CC2CCCO2)c(=O)[nH]1` (stereo not given), -36.34%. With `CC(C)c1nc(CN2CCN(C(C)c3nc(C4CC4)no3)CC2)no1` (stereo not given), the INHIBITION stood at -42.32%. `COC1CCN(C(=O)CCn2cccn2)CC1`: the INHIBITION stood at 26.61%.

For the compound `Cc1cnn(C2CCCN(C(=O)c3sccc3-n3cnnn3)C2)c1` (stereo not given), the INHIBITION was determined as 51.21%.

For the compound `CC(=O)NCCNC(=O)c1cnc(-c2ccccc2)nc1`, the INHIBITION amounted to 19.47%. In the case of `CSCc1noc(CN2CCC3(CC2)CC(=O)N(CC(C)C)C3)n1`, the INHIBITION is listed as 10.61%. As for `CN1CC2(CCN(C(=O)CCc3nc4cccnc4n3C)C2)OC1=O` (stereo not given), the INHIBITION is -31.03%. As to `Cc1cc(CNCC2Cn3nnc(C)c3CO2)oc1C` (stereo not given), the INHIBITION worked out at 26.42%. The value for `CN(C)C(=O)c1cccc(C[S+]([O-])CC(=O)NC2CCCC2)c1` (stereo not given) was -13.12%. Consider `CC(C)C1=NOC(c2nc(Cc3ccccc3)no2)C1` (stereo not given), for which the INHIBITION is listed as 50.46%. Turning to `CCN(Cc1cnn(C)c1)C[C@H]1CC[C@@H](Cc2ccc(C)nc2)O1`, the INHIBITION is 55.84%.

`CCCS(=O)(=O)N1CCC(Nc2c(F)cc(C#N)cc2F)CC1`: the INHIBITION came out at 10.85%. As for `CC(NC1CCSCC1)c1ccccc1-n1cccn1` (stereo not given), the INHIBITION turned out to be 27.52%. Turning to `CO[C@H]1CCN(S(=O)(=O)c2cn(C)cn2)[C@H]1Cc1ccccc1`, the INHIBITION came to 74.27%. Turning to `OCCOc1ccc(NCc2cc(F)cc3cccnc23)cn1`, the INHIBITION amounted to 45.56%. On to `O=C1NC[C@@]2(C(=O)O)CN(Cc3cccc(Oc4ccccc4)c3)C[C@@H]12`, for which the INHIBITION was found to be 24.55%. Take `Cc1nc(C)n(C2CCCN(C(=O)CCCOc3ccccc3)C2)n1` (stereo not given): the INHIBITION is listed as -17.71%.

Consider `CCOc1cncc(N2CCN(c3ccccc3O)CC2)n1`, for which the INHIBITION came out at 22.75%. The value for `CC(COCC(F)(F)F)NC(=O)c1ccc(-c2ccco2)[nH]c1=O` (stereo not given) was 69.67%; that for `CCN1C(=O)CCCC12CCCN(C(=O)c1cc(C)oc1C)C2` (stereo not given) was 19.09%; that for `CCn1[nH]c(C)c2c(C(F)(F)C(F)(F)F)cc(=O)nc1-2` was 1.01%. Consider `CCc1nnc(CN(C)Cc2nc(-c3ccccc3Cl)oc2C)o1`, for which the INHIBITION came to 15.84%.

Take `Cc1ccc(C)c(OC(C)C(=O)NCc2cccnc2)c1` (stereo not given): the INHIBITION is given as 50.98%. Take `O=C([C@H]1CCCO1)N1CCc2ncnc(NC3CC3)c2CC1`: the INHIBITION was determined as -15.36%.

Turning to `Cc1ccc(CN2CC[C@@H](NC(=O)c3cccnc3)[C@H](O)C2)s1`, the INHIBITION is listed as -38.78%. For the compound `COCC(c1cccc(C(F)(F)F)c1)N(C)C(=O)c1cc(C)no1` (stereo not given), the INHIBITION is -23.4%. For the compound `O=C1CN(c2ccc(CNC(=O)Nc3nccs3)cc2)CCN1`, the INHIBITION is on record as 29.4%.

Regarding `Cc1c(F)cccc1CN1CCn2nc(CNC(=O)N(C)C)cc2C1`, the INHIBITION is given as 21.08%.

In the case of `COC(=O)c1sccc1S(=O)(=O)N1CCC(Oc2cccnn2)CC1`, the INHIBITION is reported as 23.42%.

Consider `O=C(CCOc1cccc(F)c1)N1CCCC1Cn1cccn1` (stereo not given), for which the INHIBITION stood at 8.37%. With `O=C(C1CCOCC1)N1CCc2ncc(CN3CCCC3)n2CC1`, the INHIBITION is -9.48%. Turning to `O=C(NCCO)Nc1ccc(Cl)cc1-n1cccc1`, the INHIBITION is -12.7%.

Turning to `CC(C)CSCCN1CCCN(S(C)(=O)=O)CC1`, the INHIBITION came to -14.71%. In the case of `CCC1CCCCN1Cc1ncc(C(C)(C)C)o1` (stereo not given), the INHIBITION worked out at 70.27%.

`CN(Cc1ccon1)C(=O)CN1C(=O)OC(C)(C)C1=O`: the INHIBITION is 70.76%. Turning to `CCCSCC(=O)NCc1cccc(CN(C)CC)c1`, the INHIBITION was 15.56%. Regarding `CCOc1ccccc1N1CCN(C(=O)NCc2cc[nH]n2)CC1`, the INHIBITION was 56.02%. In the case of `O=C(c1ccnnc1)N1C[C@@H]2COC[C@]2(COCC2CC2)C1` it was -57.61%; in that of `Cc1nc(CNC(=O)N(C)Cc2cnn(C)c2)cs1`, 29.19%; in that of `CC(C)c1noc(CCC(=O)N2CCN(C)CC2c2ccccc2)n1` (stereo not given), 57.59%. As for `Cc1nc(CN2CCC(c3nc4cc(Cl)ccc4o3)CC2)oc1C`, the INHIBITION stood at 29.16%. In the case of `Clc1cc(N2CCC(N3CCCC3)CC2)nc2[nH]ccc12` it was 25.13%; in that of `CN(Cc1ccc(F)cc1)C(=O)NCc1nnc2n1CCCCC2`, -43.41%. As to `O=C(c1ccco1)N1Cc2cnn(CC3CC3)c2C(COCC2CC2)C1` (stereo not given), the INHIBITION was 14.09%. Turning to `Cc1nn(C)cc1CCC(=O)N1CCCC(n2cncn2)C1` (stereo not given), the INHIBITION was 26.71%. Turning to `CCC[C@@H]1CN(Cc2cc(OC)c3c(c2)OCO3)C[C@H]1C(=O)O`, the INHIBITION was found to be 57.75%. In the case of `CN(C)c1cc(CNCc2cccc3c2OCCO3)ccn1` it was -15.64%; in that of `Cc1ccccc1C1CCCN(C(=O)c2c[nH]c(=O)c(Cl)c2)C1` (stereo not given), 23.16%; in that of `COc1ccc2c(c1)nc1n2[C@@H](CNCc2nccs2)COC1`, 24.42%.
